# Mdm2-MdmX inh = human Mdm2/MdmX binding inhibition; O15151+Q00987; SaOS-2 split-luciferase Mdm2/MdmX complementation, luminescence; inhibition, % at 8 µM; 330,000 tested, 3% active; AID 485346;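 active = inhibition of at least 50% at 8 µM in the primary screen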
# PP5 inh = inhibitors of human protein phosphatase 5 (PP5). P53041. purified PP5c, OMFP substrate fluorescence. inhibition, % at 6.7 µM. 320,000 tested, 0.18% active;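 active = inhibition above the campaign's mean inhibition across all tested compounds plus 3 SD, cut at about 9.5% in these data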;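 also: 0% = DMSO only and 100% = 100 µM cantharidin control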
# CSC inhib = cancer stem cell inhibition; cancer stem cell-like cells viability, luminescence; inhibition, % at 7.5 µM; 300,000 tested, 1.1% active; AID 2717; in the data active = inhibition above about 75%; inconclusive = no clear call, values can overlap the other calls; tested in HMLE shEcad cells
# Beta apoptosis = beta cell apoptosis inhibition; INS-1E cytokine-induced death, ATP luminescence, 48 h; percent of positive-control rescue, neutral wells zero; protection from apoptosis, % (no concentration beside the values); 300,000 tested, 0.8% active;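 active = Every replicate reaches about 75%, or at least half do and their mean reaches it too, limit read from the data; inconclusive = At least half of replicates reach the limit but their mean does not; inactive = Under half of replicates reach the limit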;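 also: 0% = cytokine-treated negative control wells and 100% = positive control rescue; higher means more ATP so stronger rescue from cytokine killing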
# PP1 inh = PP1-alpha (human) inhibition in PP5 counter-screen; inhibition, % at 6.7 µM; purified PP1alpha, OMFP fluorescence; 320,000 tested, 0.9% active; AID 2235;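 active = inhibition above the mean inhibition of all tested compounds plus 3 SD, computed separately for each screening campaign, cut at about 15% in these data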
# Calb FLC = affects C. albicans growth with fluconazole. C. albicans CaCi-2 (fluconazole-resistant clinical isolate) + fluconazole, Alamar Blue growth, 48 h. growth inhibition, % (concentration not given with the values). AID 1979. 300,000 tested, 0.57% active;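 active = growth inhibition above about 58% in most replicates, limit read from the data, passing the limit was not always enough; inconclusive = exactly half the replicates above a set limit; inactive = most replicates below a set limit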;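 also: all wells also contain fluconazole at 8 µg/ml as a sub-toxic cotreatment; 0% = median of DMSO wells and 100% = median of geldanamycin control wells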
# PP1 inh confirm = confirmation of human PP1 phosphatase inhibitors. shares compounds with PP1 inh. purified PP1alpha, OMFP substrate fluorescence. inhibition, % at 6.7 µM. 1,900 tested, 52% active. AID 2358;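 active = mean PP1 inhibition above a set limit taken from the earlier primary screen, cut at about 15% in these data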
# PP5 inh counter = inhibits human PP5 phosphatase in PP1 counter-screen; shares compounds with PP1 inh; purified PP5c, OMFP fluorescence; inhibition, % at 6.7 µM; 1,900 tested, 4% active;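 active = mean PP5 inhibition over triplicate wells above about 9.5% taken from the earlier PP1 screen, limit read from the data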
# * marks the source's active call; other numbers are inactive results; ? = inconclusive; / = no result given. Rows were chosen to be rich in hits. Some 4.9% of all compounds tested hit in one or more screens of this group.
SMILES,Mdm2-MdmX inh,PP5 inh,CSC inhib,Beta apoptosis,PP1 inh,Calb FLC,PP1 inh confirm,PP5 inh counter
C[C@]12c3[nH]c4cc(-c5ccco5)ccc4c3CCN1C(=O)[C@@H](CC(=O)NCCN1CCOCC1)C[C@@H]2C(=O)N1CCOCC1,11,/,/,/,/,/,/,/
CC(C)c1ccc(NC(=O)Nc2cc3sccc3n2C)cc1,24,4,20,-12,18*,1,2,-6
CC(NC(=O)/C(C#N)=C/c1cn(-c2ccccc2)nc1-c1ccc(F)cc1)c1ccccc1 (stereo not drawn),17,0,5,1,0,4,/,/
CN(C)CCCN(C(=O)c1ccc2c(c1)CCCC2)c1nc2c(F)cccc2s1,-36,3,18,9,4,3,/,/
O=C(NCc1ccc(Cl)cc1)c1cc(-c2cccs2)on1,-3,0,/,2,21*,-12,25*,-3
CCOC(=O)Cc1cc(=O)n2[nH]c(C)c(-c3ccc(Cl)cc3)c2n1,34,3,55,6,25*,-16,18*,-5
O=C1N=C(N2CCC(Cc3ccccc3)CC2)S/C1=C/c1cn[nH]c1-c1ccccc1,33,3,29,-2,21*,-5,9,-5
Cc1cc2ccccn2c1C(C[N+](=O)[O-])c1ccc(N(C)C)cc1 (stereo not drawn),35,3,8,4,20*,3,4,9.8*
CCOC(=O)c1ccc2c(c1)C1C=CCC1C(C(=O)O)N2 (stereo not drawn),1,1,-1,6,30*,/,12,-2
CC(C)N(C(=O)CSc1nc2ccccc2n1Cc1ccccc1)C(C)C,21,3,0,1,7,-10,/,/
NS(=O)(=O)c1ccc(N=Nc2c(O)ccc3ccccc23)cc1,26,-1,27,-6,3,33,/,/
O=[N+]([O-])c1cccc(/C=C/c2ccc3cccc(O)c3n2)c1,-18,2,36,33,25*,-2,21*,-7
CCN(c1ccccc1)S(=O)(=O)c1ccc(C(=O)Nc2nnc(-c3ccco3)o2)cc1,42,6,87*,1,19*,?,23*,2
COc1ccc(NC(=O)C2(c3ccc(NC(=O)c4ccc(OC(C)=O)cc4)cc3)CCCC2)cc1,47,0,-6,-3,18*,0,24*,-7
CC(C)(C)NC(=O)C[C@H]1C[C@H](C(=O)N2CCOCC2)[C@@]2(C)c3[nH]c4ccc(Cl)cc4c3CCN2C1=O,17,/,/,/,/,/,/,/
O=C1CCCN1c1ccc(C(=O)N(Cc2nnc(-c3ccc(Cl)cc3)o2)C2CC2)cc1,-5,2,4,4,18*,3,-3,-5
CCc1ccc(OCc2ccc(C(=O)OC)o2)cc1,-14,3,0,0,-1,2,/,/
S=c1[nH]nc(COc2ccccc2)n1/N=C/c1cccc(Br)c1,-33,-1,/,/,33*,-1,0,-7
CCCCCCN(C(=O)CCCCCN1C(=O)NC(c2ccc([N+](=O)[O-])cc2)C(C(=O)OCc2ccccc2)=C1C)C(C(=O)NCCCC)c1ccc(OCC(=O)OC)c(C(=O)OC)c1 (stereo not drawn),34,4,54,-1,23*,1,34*,2
Cc1cc(C)n(CC(=O)Nc2ccc3c(c2)OCO3)c(=O)c1C#N,0,-1,-11,-1,-5,2,/,/
COc1ccc(/C=C2\SC(=O)N(CC(=O)NNC(=O)c3ccccc3O)C2=O)cc1,11,1,35,3,18*,25,23*,-5
N#CCCn1nc(-c2ccc([N+](=O)[O-])cc2)cc1Nc1ccccc1NC(=O)C(F)(F)F,11,2,-9,-6,0,5,/,/
Cc1ccc(N2C(=O)Nc3ccc(Br)cc3C2(O)C(=O)NCCN(C)C)cc1C (stereo not drawn),23,-9,8,-6,1,0,/,/
O=C(O)C(Cc1ccccc1)N1C(=O)/C(=C/c2cccc3ccccc23)SC1=S (stereo not drawn),/,3,73,-2,20*,/,32*,1
Cc1ccc(C(=O)NCCCN2CCOCC2)cc1Cl,-5,-4,5,0,18*,26,-5,-4
SMILES,Mdm2-MdmX inh,PP5 inh,CSC inhib,Beta apoptosis,PP1 inh,Calb FLC,PP1 inh confirm,PP5 inh counter
c1ccc(CN2CCC(Nc3ncnc4sccc34)CC2)cc1,9,0,-8,18,-2,-30,/,/
O=C(Cn1nc2ccccc2n1)N/N=C/c1cc([N+](=O)[O-])ccc1O,3,-1,7,40,2,?,/,/
CC(C)(C)OC(=O)N1CCC2(CC1)Oc1ccc(F)cc1C(=O)C21CC(c2ccc(Cl)cc2)=NO1 (stereo not drawn),10,5,12,-6,6,46,/,/
COc1cccc(OC)c1C(=O)Nc1ccc(N2CCCC2)cc1,12,2,-5,-1,28*,-5,-3,-4
Cc1cccc(N(C)C(=O)C2CCCN2S(=O)(=O)c2cccc3nsnc23)c1 (stereo not drawn),0,1,-13,-1,-3,3,/,/
COc1ccc2nc(NC(=O)C3CC(=O)N(c4ccc5c(c4)OCCO5)C3)sc2c1 (stereo not drawn),9,/,/,/,/,/,/,/
O=C(NN1CCOCC1)c1ccc(F)cc1,40,0,-13,-10,20*,2,-6,-6
Cc1ccc(N(Cc2ccccc2)C(=O)CN2C(=O)NC3(CCCC3)C2=O)cc1,22,1,-16,-6,2,-6,/,/
CCCN1CN(c2ccccc2)C(=S)N(c2ccccc2)C1,-4,0,-11,-1,0,-3,/,/
O=C(NC(=S)Nc1nc(-c2ccc(Cl)cc2)cs1)c1cccs1,32,2,14,3,-1,-16,/,/
O=C(Nc1cc(S(=O)(=O)N2CCCCC2)ccc1Cl)c1ccccc1NS(=O)(=O)c1ccc(F)cc1,/,7,83*,130*,20*,?,14,8
CC1=NN(c2nc3ccccc3[nH]2)C(=O)/C1=C/N(C)C,29,2,91*,113*,23*,-15,-3,-1
O=C(NNc1c2ccccc2nc2ccccc12)c1ccc(O)cc1,28,2,7,47,-2,5,/,/

# Source: PubChem BioAssay (several laboratories)
